Measured values published in the OligoGym collection.

Each sequence was assayed against KBTBD12 (assay: pooled miR-30 sensor sort-seq; sequence = guide strand). Settings: shRNA.
Note: reference of the scale not given here.

Question: With TACAGCTGTACTGAATCGGTAC as the sequence, how does the sensor-assay potency score (higher = more potent) read?
Answer: Its sensor-assay potency score (higher = more potent) is -0.257.

Question: For TGGTCATCTAGCTACAACCTAC, which sensor-assay potency score (higher = more potent) is on record?
Answer: The sensor-assay potency score (higher = more potent) was -1.11.

Question: TTCTTCATCAGGAAGATCCATC was tested. Which sensor-assay potency score (higher = more potent) did it give?
Answer: The sensor-assay potency score (higher = more potent) was -0.961.

Each sequence was assayed against KCNAB2 in the same assay as above. Settings: shRNA.

Question: AATACTATCAATCTCGTGGATA was tested. Which sensor-assay potency score (higher = more potent) did it give?
Answer: Its sensor-assay potency score (higher = more potent) is -1.21.

Question: How did the sensor-assay potency score (higher = more potent) turn out when TATCTTGTGGAACAGCTCCGGC was run?
Answer: The sensor-assay potency score (higher = more potent) was -1.17.

Question: How did the sensor-assay potency score (higher = more potent) turn out when TTTCAGACCTTCGATTATGTGC was run?
Answer: Its sensor-assay potency score (higher = more potent) is -0.469.

Question: With TGACAGTTTCGGAAGGACCTGT as the sequence, how does the sensor-assay potency score (higher = more potent) read?
Answer: The sensor-assay potency score (higher = more potent) was 0.657.

Question: For TTCGATTATGTGCTTCCTGGAC, which sensor-assay potency score (higher = more potent) is on record?
Answer: Its sensor-assay potency score (higher = more potent) is -0.692.

Question: TTCCTGTAGATCATCCCGGGGG was tested. Which sensor-assay potency score (higher = more potent) did it give?
Answer: Its sensor-assay potency score (higher = more potent) is -0.0548.

Question: With TAGACTTCTGCTGTATCGAAGA as the sequence, how does the sensor-assay potency score (higher = more potent) read?
Answer: Its sensor-assay potency score (higher = more potent) is -0.756.

Question: How did the sensor-assay potency score (higher = more potent) turn out when TTCTGCTGTATCGAAGAGGTTG was run?
Answer: The sensor-assay potency score (higher = more potent) was -0.594.

Question: CAAAATACTATCAATCTCGTGG was tested. Which sensor-assay potency score (higher = more potent) did it give?
Answer: The sensor-assay potency score (higher = more potent) was -0.486.

Question: TTGGTGGTGATGACGAGGCTGG was tested. Which sensor-assay potency score (higher = more potent) did it give?
Answer: Its sensor-assay potency score (higher = more potent) is -0.706.

Question: How did the sensor-assay potency score (higher = more potent) turn out when TTTCTCACGCTGGAACATGTGG was run?
Answer: The sensor-assay potency score (higher = more potent) was -0.804.

Question: ATGATCTCCATGGAGCTCCAGC was tested. Which sensor-assay potency score (higher = more potent) did it give?
Answer: The sensor-assay potency score (higher = more potent) was -1.53.

What follows are sequences tested against KCNB1 in the same assay as above. Settings: shRNA.

Question: With TTTTCTCCGATCTTGTCCCCGT as the sequence, how does the sensor-assay potency score (higher = more potent) read?
Answer: Its sensor-assay potency score (higher = more potent) is -0.234.

Question: Which sensor-assay potency score (higher = more potent) does the source give for TACATGTCTTCCAACTGCTGAA here?
Answer: The sensor-assay potency score (higher = more potent) was -0.486.

Question: How did the sensor-assay potency score (higher = more potent) turn out when TAGATCTCGTCGATGCCCCAGT was run?
Answer: The sensor-assay potency score (higher = more potent) was -0.693.

Question: TTTGAACTTGGTGTCGTCCTCA was tested. Which sensor-assay potency score (higher = more potent) did it give?
Answer: The sensor-assay potency score (higher = more potent) was 0.816.

Question: With TAGAAGTTGAGGATGGAGGTGA as the sequence, how does the sensor-assay potency score (higher = more potent) read?
Answer: The sensor-assay potency score (higher = more potent) was 0.819.

Question: TTTCTCAACCACAATGTCCATC was tested. Which sensor-assay potency score (higher = more potent) did it give?
Answer: The sensor-assay potency score (higher = more potent) was -0.571.

Question: How did the sensor-assay potency score (higher = more potent) turn out when TACTTTGTCTTTCTTACCCATA was run?
Answer: The sensor-assay potency score (higher = more potent) was -1.04.

Question: How did the sensor-assay potency score (higher = more potent) turn out when TTGAACTTGGTGTCGTCCTCAT was run?
Answer: Its sensor-assay potency score (higher = more potent) is 0.219.

Question: With TTCATCTGCTCTTTCTTCTGGT as the sequence, how does the sensor-assay potency score (higher = more potent) read?
Answer: Its sensor-assay potency score (higher = more potent) is 0.512.

Question: With TTAGTTTTCATGGAACTCTTGG as the sequence, how does the sensor-assay potency score (higher = more potent) read?
Answer: The sensor-assay potency score (higher = more potent) was 0.191.

Question: How did the sensor-assay potency score (higher = more potent) turn out when TACTCGTTGTCGTCGAGGCTGT was run?
Answer: Its sensor-assay potency score (higher = more potent) is -0.424.

The sequences below were run against KCNC1 in the same assay as above. Settings: shRNA.

Question: With AATTTCTAAAATTTCTTCCTGG as the sequence, how does the sensor-assay potency score (higher = more potent) read?
Answer: The sensor-assay potency score (higher = more potent) was 0.198.

Question: Which sensor-assay potency score (higher = more potent) does the source give for TTGATGAACTCTACCTTGTTGG here?
Answer: Its sensor-assay potency score (higher = more potent) is 0.0525.

Question: Which sensor-assay potency score (higher = more potent) does the source give for TTGCGTGCCATTGCGAACGTTC here?
Answer: The sensor-assay potency score (higher = more potent) was -0.65.

Question: With TTCTTTGGTAGTTTCTGCTTAG as the sequence, how does the sensor-assay potency score (higher = more potent) read?
Answer: Its sensor-assay potency score (higher = more potent) is -0.569.

Question: With TACTTAGCAATGACAGGGCTTT as the sequence, how does the sensor-assay potency score (higher = more potent) read?
Answer: Its sensor-assay potency score (higher = more potent) is -0.252.

Question: Which sensor-assay potency score (higher = more potent) does the source give for TTTCTTTGGTAGTTTCTGCTTA here?
Answer: Its sensor-assay potency score (higher = more potent) is 0.312.

Question: TTCAGTTTGGAATCTGCTCTGT was tested. Which sensor-assay potency score (higher = more potent) did it give?
Answer: Its sensor-assay potency score (higher = more potent) is 0.183.

Question: TTCTTGATGAACTCTACCTTGT was tested. Which sensor-assay potency score (higher = more potent) did it give?
Answer: The sensor-assay potency score (higher = more potent) was -0.835.

Question: For TAGTAGTTCAGGATGTGCGCGA, which sensor-assay potency score (higher = more potent) is on record?
Answer: Its sensor-assay potency score (higher = more potent) is 0.436.

Question: ATGAACTCTACCTTGTTGGGGC was tested. Which sensor-assay potency score (higher = more potent) did it give?
Answer: Its sensor-assay potency score (higher = more potent) is 0.181.

Question: For TAAGGAGTAATACATCCCGAAA, which sensor-assay potency score (higher = more potent) is on record?
Answer: Its sensor-assay potency score (higher = more potent) is -1.65.

Question: TTTTCTTTGGTAGTTTCTGCTT was tested. Which sensor-assay potency score (higher = more potent) did it give?
Answer: Its sensor-assay potency score (higher = more potent) is -0.644.
